{"source": "PubChem BioAssay (NCATS)", "note": "Results filed as inconclusive are left out. Entries that show only a call come without a potency. Active and inactive are the calls of the source. The call rests on the fitted dose curve; in most records, active means well fitted curve in the direction sought with a large enough effect; inconclusive means small, poorly fitted or top-dose-only effect, or another doubt; inactive means no such curve, though single readings can be large; an effect the other way counts as inactive or inconclusive.", "data": [{"assay": "qHTS of pediatric cancer cell lines to identify multiple opportunities for drug repurposing: Confirmatory screen for MG 63 (6-TG R) cells (AID 1347119); further: nearly all actives have a fitted effect of over 55% in size; further: potency means the concentration at half of the fitted maximal effect", "conditions": "MG-63 (6-TG resistant) osteosarcoma viability; series mostly up to 45.9 µM", "in_short": "(§1)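 Viability after 48 h compound treatment at 37C, 500-1,000 cells/well, read as ATP luminescence with CellTiter-Glo. Primary screens used 11-point (MIPE, 0.78 nM-46 µM) or 8-point (NPC, 0.59 nM-46 µM) final concentrations; follow-up screens used 11-point dilutions.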", "values": [{"compound": "CN1CCCC(n2nc(Cc3ccc(Cl)cc3)c3ccccc3c2=O)CC1", "note": "(centres undefined)", "Potency": "inactive"}, {"compound": "CCC(=O)O[C@]1(C(=O)SCF)[C@H](C)C[C@H]2[C@@H]3C[C@H](F)C4=CC(=O)C=C[C@]4(C)[C@@]3(F)[C@@H](O)C[C@@]21C", "Potency": "inactive"}, {"compound": "S=P(N1CC1)(N1CC1)N1CC1", "Potency": "inactive"}, {"compound": "CC1CC2C3CCC4=CC(=O)C=C[C@]4(C)[C@@]3(F)[C@@H](O)C[C@]2(C)[C@@]1(O)C(=O)CO", "note": "(some centres undefined)", "Potency": "inactive"}, {"compound": "Nc1nc(=S)c2[nH]cnc2[nH]1", "Potency": "inactive"}, {"compound": "CNCC[C@H](Oc1cccc2ccccc12)c1cccs1", "Potency": "26.1 µM (active)"}, {"compound": "COc1cc2nc(N3CCCN(C)CC3)nc(NC3CCN(Cc4ccccc4)CC3)c2cc1OC", "Potency": "inactive"}, {"compound": "Nc1nc(N)c2nc(CNc3ccc(C(=O)NC(CCC(=O)O)C(=O)O)cc3)cnc2n1", "note": "(centres undefined)", "Potency": "inactive"}, {"compound": "N=C(N)c1ccc(OCCCCCOc2ccc(C(=N)N)cc2)cc1", "Potency": "11.7 µM (active)"}, {"compound": "CNNCc1ccc(C(=O)NC(C)C)cc1", "Potency": "inactive"}, {"compound": "Oc1c(Cl)cc(Cl)c2cccnc12", "Potency": "11.7 µM (active)"}, {"compound": "COc1cc(NCc2ccc3nc(N)nc(N)c3c2C)cc(OC)c1OC", "Potency": "20.8 µM (active)"}, {"compound": "CCc1c2c(nc3ccc(OC(=O)N4CCC(N5CCCCC5)CC4)cc13)-c1cc3c(c(=O)n1C2)COC(=O)[C@]3(O)CC", "Potency": "1.85 µM (active)"}, {"compound": "CNS(=O)(=O)CCc1ccc2[nH]cc(C3CCN(C)CC3)c2c1", "Potency": "inactive"}]}, {"assay": "qHTS of pediatric cancer cell lines to identify multiple opportunities for drug repurposing: Confirmatory screen for control Hh wild type fibroblast cells (AID 1347121)", "conditions": "viability qHTS; series mostly up to 45.9 µM", "in_short": "as §1", "values": [{"compound": "CN1CCCC(n2nc(Cc3ccc(Cl)cc3)c3ccccc3c2=O)CC1", "note": "(centres undefined)", "Potency": "inactive"}, {"compound": "COC(=O)Nc1nc2ccc(C(=O)c3ccccc3)cc2[nH]1", "Potency": "inactive"}, {"compound": "CCC(=O)O[C@]1(C(=O)SCF)[C@H](C)C[C@H]2[C@@H]3C[C@H](F)C4=CC(=O)C=C[C@]4(C)[C@@]3(F)[C@@H](O)C[C@@]21C", "Potency": "inactive"}, {"compound": "S=P(N1CC1)(N1CC1)N1CC1", "Potency": "inactive"}, {"compound": "O=C(NCC1CN(c2ccc(N3CCOCC3=O)cc2)C(=O)O1)c1ccc(Cl)s1", "note": "(centres undefined)", "Potency": "inactive"}, {"compound": "CC1CC2C3CCC4=CC(=O)C=C[C@]4(C)[C@@]3(F)[C@@H](O)C[C@]2(C)[C@@]1(O)C(=O)CO", "note": "(some centres undefined)", "Potency": "inactive"}, {"compound": "CS(=O)(=O)c1ccc([C@@H](O)[C@@H](CO)NC(=O)C(Cl)Cl)cc1", "Potency": "inactive"}, {"compound": "Nc1nc(=S)c2[nH]cnc2[nH]1", "Potency": "inactive"}, {"compound": "CNCC[C@H](Oc1cccc2ccccc12)c1cccs1", "Potency": "inactive"}, {"compound": "COc1cc2nc(N3CCCN(C)CC3)nc(NC3CCN(Cc4ccccc4)CC3)c2cc1OC", "Potency": "inactive"}, {"compound": "Nc1nc(N)c2nc(CNc3ccc(C(=O)NC(CCC(=O)O)C(=O)O)cc3)cnc2n1", "note": "(centres undefined)", "Potency": "inactive"}, {"compound": "CNNCc1ccc(C(=O)NC(C)C)cc1", "Potency": "inactive"}, {"compound": "COc1cc(NCc2ccc3nc(N)nc(N)c3c2C)cc(OC)c1OC", "Potency": "inactive"}, {"compound": "CCc1c2c(nc3ccc(OC(=O)N4CCC(N5CCCCC5)CC4)cc13)-c1cc3c(c(=O)n1C2)COC(=O)[C@]3(O)CC", "Potency": "inactive"}, {"compound": "CNS(=O)(=O)CCc1ccc2[nH]cc(C3CCN(C)CC3)c2c1", "Potency": "inactive"}]}]}
